# Counter-ions that a name gives are not always drawn. A number with no mark means an inactive call.
# What was measured:
# Conditions in all cases: 20 µM
# [1] = system: Salmonella enterica typhimurium; test: growth AUC normalised to DMSO control (fraction of control); higher = less growth inhibition, active = hit call of the paper
# How it was run: (§1)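 Three biological replicates were carried out, with OD578 read hourly for 24 h. Before inoculation at a starting OD578 of 0.01, pathogens were passaged anaerobically twice; plates were pre-reduced mGAM containing 20 μM compound and 1% DMSO, sealed with breathable membranes, and the Haemophilus parainfluenzae medium carried added hemin and NAD. Area under each growth curve was calculated by the trapezoidal rule up to the exponential-to-stationary transition and normalised to DMSO controls on the same plate.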
# Shigella flexneri = test: as above
# How it was run: as §1
# Vibrio cholerae = test: as above
# How it was run: as §1
# [2] = system: Yersinia pseudotuberculosis; test: as above
# How it was run: as §1
# P. vulgatus RND KO = test: growth AUC normalised to DMSO control (median) (fraction of control); higher = less growth inhibition, active = hit call of the paper
# How it was run: (§2)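 Area under the growth curve, calculated by the trapezoidal rule up to entry into stationary phase, was normalised to vehicle wells on the same plate. Strains had been passaged twice overnight without oxygen and then grown in mGAM in 96-well plates from OD578 0.01, each with an approved-drug library compound at 20 μM in 1% DMSO. OD578 was read hourly over 24 h in an anaerobic incubator, and the median of three biological replicates is given.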
# P. vulgatus WT = test: as above
# How it was run: as §2
# [3] = system: S. enterica typhimurium WT; test: as above
# How it was run: as §2
# [4] = system: S. enterica typhimurium tolC KO; test: as above
# How it was run: as §2
# 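Throughout, for growth AUC normalised to DMSO control (median): active when median AUC fell below 0.1.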
SMILES,growth AUC normalised to DMSO control [1],growth AUC normalised to DMSO control (Shigella flexneri),growth AUC normalised to DMSO control (Vibrio cholerae),growth AUC normalised to DMSO control [2],growth AUC normalised to DMSO control (P. vulgatus RND KO),growth AUC normalised to DMSO control (P. vulgatus WT),growth AUC normalised to DMSO control [3],growth AUC normalised to DMSO control [4]
COc1ccccc1N1CCN(CCCNc2cc(=O)n(C)c(=O)n2C)CC1 [Urapidil hydrochloride],1.01,0.992,0.984,1,0.976,0.976,1,0.992
c1ccc([C@H]2CN3CCSC3=N2)cc1 [Levamisole hydrochloride],0.99,0.967,0.981,1,1.03,1.01,1,1
CCN(CC)CCc1nc(-c2ccccc2)no1 [Oxolamine citrate salt],0.99,1.01,1.04,1.03,0.97,0.98,1.01,1.01
CC[C@H](C)C(=O)O[C@H]1C[C@H](O)C=C2C=C[C@H](C)[C@H](CC[C@@H](O)C[C@@H](O)CC(=O)O)[C@H]21 [Pravastatin],1.04,1.08,1.09,1.02,1.05,1.06,1.02,1.01
COC(=O)C1=C(C)NC(C)=C(C(=O)OC(C)C)C1c1cccc2nonc12 (stereo not given) [Isradipine],1.01,1.02,1.02,1,1.02,1.05,1.02,0.979
COC(=O)Nc1nc2cc(Sc3ccccc3)ccc2[nH]1 [Fenbendazole],0.996,1.01,0.995,1.01,1.01,1.01,1.01,0.987
CC(C)[C@H](N)C(=O)OCCOCn1cnc2c(=O)nc(N)[nH]c21 [Valacyclovir hydrochloride],0.993,1.03,0.995,1.01,0.999,1.02,1,1.02
CN(C)CCCN1c2ccccc2Sc2ccccc21 [Promazine hydrochloride],0.936,0.945,0.86 (active),0.965,0.821,0.776,0.991,0.971
NS(=O)(=O)c1cc2c(cc1Cl)NC(CC1CCCC1)NS2(=O)=O (stereo not given) [Cyclopenthiazide],1,0.972,0.98,0.971,0.978,0.993,1,0.991
"CC(C)NCC(O)c1ccc(O)c(O)c1 (single isomer, unassigned; (+)) [(+) Isoproterenol-(+)-bitartrate salt]",1.02,1.02,1.03,0.913,1.01,1.03,1.01,0.984
Cc1ccccc1C(OCCN(C)C)c1ccccc1 (stereo not given) [Orphenadrine hydrochloride],1,1.02,1.02,0.992,1.01,0.992,0.983,0.958
CNC1(C)C2CCC(C2)C1(C)C (stereo not given) [Mecamylamine hydrochloride],1.02,1,0.976,1.02,1.09,1.09,1.02,1.02
CC(C)C(=O)Nc1ccc([N+](=O)[O-])c(C(F)(F)F)c1 [Flutamide],1.01,1.04,1.01,0.988,1,1.01,0.985,0.96
CCN(CC)CCOC(=O)C1(C2CCCCC2)CCCCC1 [Dicyclomine hydrochloride],0.935,0.978,0.889,0.98,1,1.02,0.999,0.933
CCOC(=O)C1=C(COCCN)NC(C)=C(C(=O)OC)C1c1ccccc1Cl (stereo not given) [Amlodipine],0.997,0.99,0.985,1.01,1.02,1.02,1.02,1.01
COc1cc([S+](C)[O-])ccc1-c1nc2cccnc2[nH]1 (stereo not given) [Sulmazole],1.02,1.03,1.04,1.02,1.07,1.08,0.999,0.987
CC(CCc1ccc(O)cc1)NCCc1ccc(O)c(O)c1 (stereo not given) [Dobutamine hydrochloride],0.988,0.976,0.99,1,0.993,0.999,1.01,0.998
N[C@@H]1CONC1=O [D-cycloserine],1.03,1.01,1.02,1.01,0.972,0.962,0.994,1
CCOc1nc2cccc(C(=O)O)c2n1Cc1ccc(-c2ccccc2-c2nnn[nH]2)cc1 [Candesartan],1.01,1.02,1.04,1.01,1.01,1,1.01,0.987
Nc1ccc(S(=O)(=O)Nc2ccnn2-c2ccccc2)cc1 [Sulfaphenazole],1,1.01,0.856 (active),1.01,0.989,0.961,0.998,0.981
CCOC(=O)c1ccc(OC(=O)CCCCCNC(=N)N)cc1 [Gabexate mesilate],0.993,0.973,0.987,0.932,0.985,1,1,0.325
N#Cc1ccc(C(c2ccc(C#N)cc2)n2cncn2)cc1 [Letrozole],1.01,1,0.989,0.999,1.01,1.01,1.01,1
O=C(Nc1ccccc1)OCC(CN1CCCCC1)OC(=O)Nc1ccccc1 (stereo not given) [Diperodon hydrochloride],1.01,1.03,0.999,1.01,0.998,1.01,0.997,0.986
C[C@H](CCC(=O)O)[C@H]1CC[C@H]2[C@@H]3[C@H](O)C[C@@H]4C[C@H](O)CC[C@]4(C)[C@H]3CC[C@]12C [Chenodiol],0.991,0.96,0.988,1.01,0.922,0.94,0.998,1.01
C/C=C(/C(=C/C)c1ccc(O)cc1)c1ccc(O)cc1 [Dienestrol],1,1.04,0.969,1.02,0.015 (active),0.264,1,0.857
OC(Cn1cncn1)(Cn1cncn1)c1ccc(F)cc1F [Fluconazole],1.01,1.03,1.04,1.01,1.01,1.06,1.01,1
COc1cc(OC)c(C(=O)CCCN2CCCC2)c(OC)c1 [Buflomedil hydrochloride],1,0.997,0.997,1.01,0.997,0.994,0.995,1
O=C1CCC(N2C(=O)c3ccccc3C2=O)C(=O)N1 (stereo not given) [Thalidomide],0.994,0.971,0.996,0.988,0.999,1.01,1,1
Cc1nnc(SCC2=C(C(=O)O)N3C(=O)[C@@H](NC(=O)Cn4cnnn4)[C@H]3SC2)s1 [Cefazolin sodium salt],0.00502 (active),0.0191 (active),0.126 (active),0.0805 (active),0.0126 (active),0.0107 (active),0.00709 (active),0.00476 (active)
CCCCCCCCCCCCCCCC[N+](C)(C)CCN(Cc1ccc(OC)cc1)c1ncccn1 [Thonzonium bromide],0.999,0.979,0.944,1.01,0.878,0.883,1,1

# Reference: the supplement of paper PMC12350171
